The results in this text go back to PubChem BioAssay AID492972 (The Scripps Research Institute Molecular Screening Center, 2010).

The structures appear in SMILES notation. Among all 340,000 compounds or so, about 930 (0.27%) were called active. What follows is part of a selection rich in actives, with near analogues and random picks from the rest. A number with no mark means an inactive call.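 The calls were made as follows: active = inhibition above the screen-wide average of all tested compounds plus 3 SD (cut at about 25% in these data); inactive = the rest.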

In this experiment the target is Platelet-activating factor acetylhydrolase IB subunit alpha1 (Homo sapiens) (UniProt Q15102). Kind of experiment: inhibition of PAF acetylhydrolase 1B subunit 3 – biochemical, fluorescence polarization, human, primary screen (AID 492972).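 Also: 0% = enzyme with DMSO only and 100% = wells lacking PAFAH1B3 protein.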 The conditions noted are these: recombinant PAFAH1B3, FP-rhodamine probe, at 3.39 µM, active compounds read high.
Sequence of Platelet-activating factor acetylhydrolase IB subunit alpha1 (Homo sapiens) (Q15102 whole entry, looked up): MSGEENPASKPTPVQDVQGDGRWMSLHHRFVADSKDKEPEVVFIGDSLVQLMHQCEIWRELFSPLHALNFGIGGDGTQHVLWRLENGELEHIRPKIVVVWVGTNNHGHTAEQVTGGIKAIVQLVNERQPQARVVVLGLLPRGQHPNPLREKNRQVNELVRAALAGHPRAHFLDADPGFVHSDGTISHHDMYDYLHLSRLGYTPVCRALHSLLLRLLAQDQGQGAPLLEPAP
As for `O=C1NC(=O)N(c2ccccc2)C(=O)/C1=C/c1ccc([N+](=O)[O-])s1`, the inhibition is 25.6% (active).
As for `O=C(c1cc2nc(-c3ccccc3)cc(-c3ccccc3)n2n1)N1CCC2(CC1)OCCO2`, the figure is 1.81%; as for `CCCCCn1c(=O)c(C(=O)NCc2ccccn2)c(O)c2ccccc21`, 4.97%; as for `CC/C(=N\NC(=O)c1ccccc1O)c1c(O)n(Cc2ccccc2)c(=O)[nH]c1=O`, 13.4%.
For the molecule `COc1ccc(N2C(=O)/C(=C/c3ccco3)C(=O)NC2=S)cc1`, the inhibition was 16.7%.
Consider `COC(=O)C(O)(c1ccc(NC(=O)c2ccco2)c(OC)c1)C(F)(F)F` (stereo not given), for which the inhibition was -1.88%.
Take `O=C1NC(=O)N(c2ccc(F)cc2)C(=O)/C1=C/c1ccc2c(c1)CCCN2Cc1ccccc1`: the inhibition was 4.39%.
`COc1cc(Cn2c(N)c(C(=O)NCc3ccco3)c3nc4ccccc4nc32)cc(OC)c1OC`: the inhibition was 9.25%.
Turning to `CCOC(=O)c1c(N)n(Cc2ccccc2)c2nc3ccccc3nc12`, the inhibition was 36.2% (active).
For the molecule `COC(=O)N(c1ccc(OC)cc1)P1(=S)OCCC(C)O1` (stereo not given), the inhibition is -0.56%.
